Test results reported in PubChem BioAssay AID504332 (National Center for Advancing Translational Sciences (NCATS), 2011).
Among all 350,000 compounds or so, about 31,000 (8.9%) were called active. Where a call stands in place of a potency, no number is given. Not shown: some 15% with an inconclusive outcome. Calls follow the shape of the dose curve; as a rule, active = well fitted inhibition curve with a large enough effect; inconclusive = small, poorly fitted or top-dose-only effect; inactive = no such curve, though single readings can be large or run the other way. The sample as a whole holds a higher share of actives than the screen did.

Target: Histone-lysine N-methyltransferase EHMT2 (Homo sapiens) (UniProt Q96KQ7)
Sequence (Q96KQ7 913-1193 limits assumed): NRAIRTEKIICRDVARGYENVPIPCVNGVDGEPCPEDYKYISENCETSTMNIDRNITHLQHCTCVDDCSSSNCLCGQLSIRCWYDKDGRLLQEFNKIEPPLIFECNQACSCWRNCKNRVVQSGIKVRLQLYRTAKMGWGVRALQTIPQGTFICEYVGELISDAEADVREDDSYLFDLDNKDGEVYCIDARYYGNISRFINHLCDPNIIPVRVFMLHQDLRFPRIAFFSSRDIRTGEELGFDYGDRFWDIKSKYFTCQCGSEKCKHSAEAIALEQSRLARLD
Experiment: qHTS Assay for Inhibitors of Histone Lysine Methyltransferase G9a; also: nearly all actives have a fitted effect of over 75% in size
Conditions: G9a H3K9 monomethylation, AlphaScreen, 2 h; series mostly up to 59 µM
How it was run: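 G9a (20 nM) preincubated 15 min RT with compounds, then 500 nM biotinylated H3K9 peptide and 20 uM SAM added; 2 h RT reaction. Monomethyl-H3K9 product detected by AlphaScreen with anti-H3K9me1 antibody, streptavidin donor and anti-rabbit IgG acceptor beads.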
Potency is read from the fitted curve at half-maximal effect.

SMILES | Potency | activity, negative = inhibition
CCOc1ccc(S(=O)(=O)Nc2ccc(OC)nc2)cc1 | inactive | 
Cn1c(COc2ccccc2C(C)(C)C)nc2ccccc21 | inactive | 
Brc1ccccc1/C=N/Nc1nc2ccccc2o1 | inactive | 
O=S(=O)(NCC1CCCO1)c1ccc2ccccc2c1 (centres undefined) | inactive | 
CCC(C)(C)NC(=O)C(c1ccc(OC)cc1)N(C(=O)CCC(=O)Nc1cc(C)on1)c1ccc(OC)cc1OC (centres undefined) | inactive | 
COc1cc(OC)cc(C(=O)Nc2ccc3nc(Nc4cccc(C(F)(F)F)c4)cc(C)c3c2)c1 | inactive | 
C/C(CC1CC(C)(C)OC1=O)=N/Nc1nc(-c2ccccc2)cs1 (centres undefined) | 3.16 µM (active) | 
CCN(C(=O)COC(=O)Cc1c(F)cccc1Cl)c1c(N)n(Cc2ccccc2)c(=O)[nH]c1=O |  | 1.45% [at 12.7 µM] (inactive)
CC(C)(C)NC(=O)COc1ccc(CNc2ccc3[nH]c(=O)[nH]c3c2)cc1 | 31.6 µM (active) | 
Cn1c(SCC(=O)N2CCOCC2)nnc1-c1ccc2ncccc2c1 | inactive | 
Cc1ccc(C(=O)N/N=C\c2cc(Br)c(Br)o2)cn1 | 50.1 µM (active) | 
CC(=O)N1c2ccc(S(=O)(=O)N3CCCC(C(=O)NCc4ccc(Cl)cc4)C3)cc2CC1C (centres undefined) | inactive | 
O=C(CSC1=NS(=O)(=O)c2cc(F)ccc2N1)Nc1ccccc1F | inactive | 
Cc1ccc(C)c(Cn2c(CCCNC(=O)C3CCCCC3)nc3ccccc32)c1 | inactive | 
COc1ccc(-c2nc3ccccc3s2)cc1NC(=O)COc1ccccc1C | inactive | 
CCc1ccc(OC(C)C(=O)Nc2ccc(S(=O)(=O)Nc3cc(C)on3)cc2)cc1 (centres undefined) |  | -9.68% [at 102 µM] (inactive)
CCc1ccc2ncc(C(=O)c3ccccc3)c(N3CCOCC3)c2c1 | 56.2 µM (active) | 
CC1=C(C)CC2C(=O)N(c3cccc4ccccc34)C(=O)C2C1 (centres undefined) | 7.94 µM (active) | 
Cc1cc(C)cc(NC(c2nnc(-c3cccc(F)c3)o2)c2ccc(F)cc2Cl)c1 (centres undefined) | inactive | 
Cc1cccc2c(=O)cc(CSc3ccccc3NC(=O)C(C)C)[nH]c12 | inactive | 
COc1ccc(-c2csc(NC3OC(=O)c4ccccc43)n2)cc1 (centres undefined) | inactive | 
CCCN(C(=O)Cn1cc(S(=O)(=O)N2CCN(c3ccccc3F)CC2)c2ccccc2c1=O)c1cccc(C)c1 | inactive | 
COC(=O)C1=C(C)N(c2ccc(Br)cc2)C(=O)/C1=C\c1ccco1 | inactive | 
COc1ccc(Cc2nnc(SCC(=O)Nc3ccc(C)c(C)c3)o2)cc1OC | inactive | 
COc1ccc(C(C)NC(=O)C23CC4CC(CC(C4)C2)C3)cc1 (centres undefined) |  | 23.9% [at 102 µM] (inactive)

SMILES | Potency | activity, negative = inhibition
O=C1Nc2ccc([N+](=O)[O-])cc2C1=Nc1cccc(CO)c1 | inactive | 
Cc1cccc(C(=O)NCCc2nc3ccccc3n2Cc2ccccc2Cl)c1 | inactive | 
CN1CCN(C(c2cc3cc4c(cc3[nH]c2=O)OCCO4)c2nnnn2C2CCCC2)CC1 (centres undefined) | inactive | 
O=C(COC(=O)c1ccccc1)c1ccc2c(c1)OCCO2 | inactive | 
CCOc1ccc(NC(=O)CN(C)C(=O)COc2cccc(CC)c2)cc1OCC |  | -17.2% [at 0.501 µM] (inactive)
CC(C)c1ccc(N(C(=O)c2ccco2)C(C(=O)NC2CCCC2)c2cccnc2)cc1 (centres undefined) |  | 20.6% [at 102 µM] (inactive)
CCNC(=O)Cn1nc(C)n2c(cc3c(OC)cccc32)c1=O | inactive | 
CCCCn1c(N)c(N(CCC(C)C)C(=O)COC(=O)c2ccc(CC)cc2)c(=O)[nH]c1=O | inactive | 
COc1cccc(NC(C)=[N+](C)CCNS(=O)(=O)c2ccc(Cl)cc2)c1 | 15.8 µM (active) | 
COC(=O)c1ccc(Sc2ccc(F)cc2)c(N)c1 | 28.2 µM (active) | 
O=C(c1cn(-c2ccccc2)nc1-c1cc2ccccc2oc1=O)N1CCOCC1 | inactive | 
CCOc1ccc(CN2CCN(Cc3ccc4cc(F)ccc4n3)CC2CCO)cc1 (centres undefined) |  | 1.12% [at 102 µM] (inactive)
COc1ccccc1Nc1cc(C(=O)NCCCN(C)C2CCCCC2)c2ccccc2n1 | inactive | 
COc1cc(/C=N/NC(=O)c2cccnc2)ccc1OC(=O)c1cccc(Br)c1 | inactive | 
COC(=O)c1ccc(COc2ccc(/C=C/C(=O)c3ccc(OC)c(CSCC(=O)O)c3)cc2OC)cc1 | 39.8 µM (active) | 
Cc1ccc(NC(=S)N2CCN(c3ncccn3)CC2)cc1C | inactive | 
Cc1ccccc1C1=NC(C(F)(F)F)(C(F)(F)F)c2c(n(-c3ccc(F)cc3)c(=O)[nH]c2=O)N1 | inactive | 
Cc1ccc(CNC(=O)CCS(=O)(=O)c2ccc3c(c2)CC(C)N3C(=O)C2CC2)o1 (centres undefined) |  | 17.4% [at 0.0925 µM] (inactive)
CCc1ccc(NC(=O)CSc2nnc(-c3cnccn3)n2Cc2ccco2)cc1 |  | -31.5% [at 12.7 µM] (inactive)
COC(=O)COc1ccc2c(c1C)O/C(=C\c1ccco1)C2=O | 8.91 µM (active) | 
CCOc1cc(/C=C2\SC(N3CCCC(C)C3)=NC2=O)ccc1O (centres undefined) | inactive | 
Cc1ccc(-c2cn3c(n2)sc2cc(C(=O)NCCCc4ccccc4)ccc23)cc1 | inactive | 
COc1ccc(N=Nc2c(-c3ccc(OC)cc3)[nH]oc2=O)cc1 | 39.8 µM (active) | 
COc1ccccc1C(=O)NC(=O)COC(=O)C1CC1 | inactive | 
Cc1ccc(C2SCC(=O)N2c2ccccc2)cc1 (centres undefined) | inactive | 

SMILES | Potency | activity, negative = inhibition
COCCCNC(=O)/C(C#N)=C/c1c(N2CCCCCC2)nc2ccccn2c1=O |  | 7.66% [at 2.33 µM] (inactive)
C/C=C/C=N/NC(=O)c1ccncc1 |  | 3.78% [at 12.7 µM] (inactive)
CN1/C(=C\C=C2\N=C(c3ccc(F)cc3)OC2=O)C(C)(C)c2ccccc21 | 4.47 µM (active) | 
CCOC(=O)c1cc(=O)c2ccc(OCc3ccccc3)cc2o1 | inactive | 
Cc1oc(-c2ccccc2F)nc1CN1CCC(C(=O)NCCc2ccc(Cl)cc2)CC1 | inactive | 
Cc1ccc(Cn2c(CNC(=O)Cc3cccc(C)c3)nc3cccnc32)cc1 | inactive | 
Cc1cc(C)c2c(-c3ccc(F)cc3)c(C#N)c(=O)n(C)c2n1 | inactive | 
CCCOC(=O)CC1C(=O)NCCN1Cc1ccc(F)cc1 (centres undefined) |  | 10.2% [at 102 µM] (inactive)
COc1ccc(NC(=O)CN(C)C(=O)c2cc(-c3ccc(C)o3)nc3ccccc23)cc1 | 4.47 µM (active) | 
COc1cccc(-c2nc3n(n2)C(c2ccccc2Cl)C(C(N)=O)=C(C)N3)c1 (centres undefined) | inactive | 
NC(=S)N/N=C/c1ccc([N+](=O)[O-])cc1 | inactive | 
O=C(NCc1ccc(F)cc1)c1ccc2nc(N3CCCCC3)sc2c1 | inactive | 
Cc1ccccc1NC(=O)Cn1c(=O)n(CC2CCC(C(=O)NCCc3ccccc3)CC2)c(=O)c2ccccc21 (centres undefined) | inactive | 
Cc1ccccc1-c1cc(C(=O)NCc2cccs2)n(CC2CC(c3cccnc3)=NO2)n1 (centres undefined) |  | -0.783% [at 0.501 µM] (inactive)
CSc1ccccc1NC(=O)C(C)N1C(=O)c2ccccc2S1(=O)=O (centres undefined) | inactive | 
CN1CCN(CC#CCC2(O)c3ccccc3-c3ccccc32)CC1 | 35.5 µM (active) | 
COCCn1c(SCC(=O)c2cc(C)ccc2C)nc2cc(C(=O)NC3CCCC3)ccc2c1=O | inactive | 
COc1ccc(-c2[nH]ncc2CN(Cc2nccn2C)C(C)C)cc1F | inactive | 
COc1ccc2c(c1)CCc1c(C(=O)Nc3cc(C)ccc3O)noc1-2 | inactive | 
CCC(CC)c1nnc(NS(=O)(=O)Cc2ccccc2)s1 | 5.01 µM (active) | 
CN(Cc1cnccn1)C(=O)c1cc(COc2cccc(C(F)(F)F)c2)on1 |  | 9.71% [at 102 µM] (inactive)
COc1ccc(Br)cc1/C=N/n1c(C)nnc1C | inactive | 
CCCN(CCC)CCCNC(=O)Cn1ncc2c3ccccc3n(Cc3ccccc3)c2c1=O | inactive | 
COc1ccc2c(c1)Cc1sc(NC(=O)c3ccccc3Br)nc1-2 | 25.1 µM (active) | 
CCN(CC)c1nn2c(=O)c(C(=O)NCCc3ccccc3)cnc2s1 | inactive | 

SMILES | Potency | activity, negative = inhibition
CCOc1cc(NC(=S)NCc2ccco2)c(OCC)cc1NC(=O)c1ccco1 | inactive | 
Cc1cccc(C)c1NC(=O)CN(C)C(=O)CCC(=O)c1ccccc1 |  | 11.7% [at 2.33 µM] (inactive)
O=C(Nc1cc(Cl)cc(Cl)c1)c1ccc2c(c1)N(Cc1cccc(Cl)c1)C(=O)c1ccccc1S2=O (centres undefined) | inactive | 
CCOC(=O)C1CCN(c2ccc(C(=O)O)cc2[N+](=O)[O-])CC1 | inactive | 
Brc1ccc(C2CC(c3ccccc3)=Nc3ccccc3N2)cc1 (centres undefined) | 39.8 µM (active) | 
Cc1ccccc1CSc1nc(-c2ccccc2)nc2c1Cc1c(CO)cnc(C)c1O2 | inactive | 
CC(C)(C)c1ccc(C(=O)NCC(c2ccc(Cl)cc2)N2CCOCC2)cc1 (centres undefined) | inactive | 
CC1=C(C(=O)OCC(C)C)C(c2ccc(OCc3ccccc3)cc2)N2C(=O)CCSC2=N1 (centres undefined) | inactive | 
Cc1cc(C)cc(NC(=S)NCCc2c[nH]c3ccccc23)c1 | 39.8 µM (active) | 
COc1ccccc1N1CCN(C(=O)c2cc(=O)c3cc(C)cc(C)c3o2)CC1 |  | -10.5% [at 2.33 µM] (inactive)
COc1ccc(CNC(=O)CSc2nc3ccccc3nc2Cc2ccccc2)cc1 | inactive | 
COc1ccc(OC)c(Nc2nc(-c3ccc(O)c(O)c3)cs2)c1 | 3.98 µM (active) | 
Cc1nnc(SCC(=O)NC2CCCC2)s1 | inactive | 
CC(=O)NC(Cc1c[nH]c2ccccc12)C(=O)O (centres undefined) | inactive | 
CC(C)(C)OC(=O)N1CCC(c2c(C(=O)N3CCc4ccccc4C3)cnn2-c2ccc(F)cc2)CC1 | inactive | 
C=CCn1c(COc2cccc3cccnc23)nnc1SCC(=O)OC | inactive | 
CCCc1[nH]nc2c1C(C1CC=CCC1)C(C#N)=C(N)O2 (centres undefined) | inactive | 
COCCN(Cc1ccccc1)C(=O)Cc1ccc(S(=O)(=O)N2CCOCC2)s1 |  | -3.78% [at 12.7 µM] (inactive)
COc1ccc(CNC(=O)CN(c2ccc(OC)c(Cl)c2)S(=O)(=O)c2ccc(C)cc2)cc1 | inactive | 
Cc1cccc(C(=O)NNC(=O)c2cccc([N+](=O)[O-])c2)c1 | inactive | 
CC1CCCN(C(=O)c2cc(-c3ccco3)nc3ccccc23)C1 (centres undefined) |  | -9.53% [at 2.33 µM] (inactive)
CN(C)CCOCCOc1ccc(Cl)c2ccccc12 | 14.1 µM (active) | 
CCOC(=O)c1c(C)[nH]c2c1-c1ccccc1C(=O)C2=O | inactive | 
NC(=O)C1CCN(C(=O)c2cn(-c3ccccc3)nc2-c2cccnc2)CC1 |  | 1.41% [at 102 µM] (inactive)
